# Data published in PubChem BioAssay (NCI).
# This is part of a sample that, as a whole, favours compounds with a hit. Of some 79,000 tested, about 15% had one in any assay. Values without a mark were called inactive. Activity calls are given as the source filed them. No stated cut-off is given here; in the data, active means growth inhibition above about 70%; inactive means the rest.
# Columns and labels:
# [1] = NCI Yeast Anticancer Drug Screen. Data for the rad50 strain (AID 155);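 further: 0% = growth of vehicle-only cultures of the same strain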; conditions: S. cerevisiae rad50 strain growth inhibition, hits give high values
# In short: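 Genetically altered yeast (DNA repair pathway); compound treatment; growth inhibition vs vehicle ctrl.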
# [2] = NCI Yeast Anticancer Drug Screen. Data for the mec2-1 strain (AID 157); conditions: S. cerevisiae mec2-1 strain, hits give high values
# In short: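 Cells of the genetically defined mec2-1 yeast strain are incubated with test compound. Inhibition of growth is calculated against vehicle-treated controls.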
# [3] = NCI Yeast Anticancer Drug Screen. Data for the sgs1 mgt1 strain (AID 161);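 further: 0% = growth of cultures given vehicle only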; conditions: S. cerevisiae sgs1 mgt1 strain, hits give high values
# In short: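 Mutant yeast exposed to compound; growth scored against vehicle-only wells.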
# [4] = NCI Yeast Anticancer Drug Screen. Data for the cln2 rad14 strain (AID 165);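 further: 0% = growth equal to vehicle treated cultures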; conditions: S. cerevisiae cln2 rad14 strain, hits give high values
# In short: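 The screen exposed genetically defined yeast (cln2 rad14) to test compounds and scored growth inhibition relative to vehicle-treated controls.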
# [5] = NCI Yeast Anticancer Drug Screen. Data for the bub3 strain (AID 167); conditions: S. cerevisiae bub3 mutant strain, hits give high values
# In short: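 Yeast carrying a defined mutation is treated with each compound, and growth is compared with that of vehicle-exposed cells to give inhibition.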
# [6] = NCI Yeast Anticancer Drug Screen. Data for the mlh1 rad18 strain (AID 175); conditions: S. cerevisiae mlh1 rad18 strain growth inhibition, hits give high values
# In short: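 Compound-treated yeast growth, normalised to vehicle controls. Strain bears defined DNA repair mutations.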
# [7] = at 5.0 µM (retest, dose inferred, filed as 0.5)
# [8] = at 50.0 µM (retest, dose inferred, filed as 5.0)
SMILES,"growth inhibition [1, 7]","growth inhibition [1, 8]",growth inhibition ([1]; at 50.0 µM),"growth inhibition [2, 7]","growth inhibition [2, 8]",growth inhibition ([2]; at 50.0 µM),"growth inhibition [3, 7]","growth inhibition [3, 8]",growth inhibition ([3]; at 50.0 µM),"growth inhibition [4, 7]","growth inhibition [4, 8]",growth inhibition ([4]; at 50.0 µM),"growth inhibition [5, 7]","growth inhibition [5, 8]",growth inhibition ([5]; at 50.0 µM),"growth inhibition [6, 7]","growth inhibition [6, 8]",growth inhibition ([6]; at 50.0 µM)
CCCCCCN(CCCCCC)P(=O)(N1CC1C)N1CC1C (configuration not stated),-2%,99% (active),-11.6%,-5%,99% (active),32.4%,-3%,33%,10.1%,3%,99% (active),-7.75%,7%,99% (active),81.2% (active),-2%,99% (active),24.9%
O=C1/C(=C/c2ccccc2)CN(C(=O)CCN2CCCC2)C/C1=C\c1ccccc1,5%,83% (active),91.8% (active),10%,86% (active),90.5% (active),99% (active),96% (active),91.3% (active),99% (active),96% (active),89.7% (active),99% (active),96% (active),92.2% (active),2%,89% (active),90.5% (active)
COc1ccc(C2=C(Cl)C(=O)N(c3ccccc3Cl)C(=O)C2(Cl)Cl)cc1,19%,96% (active),92.7% (active),-1%,95% (active),98.7% (active),17%,97% (active),97.5% (active),-5%,96% (active),71.5% (active),0%,97% (active),97.1% (active),17%,80% (active),97.4% (active)
COc1ccc(C(C)c2cc3c(cc2OC/C(C)=N/NC(N)=O)OCO3)cc1 (configuration not stated),61%,93% (active),74.4% (active),43%,99% (active),71.6% (active),41%,87% (active),82% (active),19%,97% (active),19.6%,58%,99% (active),88.1% (active),61%,96% (active),90.3% (active)
CC1=CC(=O)CC(c2ccccc2)C1 (configuration not stated),43%,98% (active),97.6% (active),30%,99% (active),98.3% (active),22%,99% (active),98.7% (active),11%,97% (active),92.5% (active),31%,99% (active),98.7% (active),55%,99% (active),98.3% (active)
[Cl-].[La+3].[O-]/N=C(\c1ccccc1)c1ccccn1.[O-]/N=C(\c1ccccc1)c1ccccn1.[O-]/N=C(\c1ccccc1)c1ccccn1,42%,63%,63.3%,25%,60%,40.2%,31%,68%,43.2%,21%,34%,43.5%,42%,90% (active),67.3%,43%,68%,59.2%
C=CC1(C)CCC2C(=CCC3C2(C)CC(O)C(O)C3(C)COC2OC(CO)C(O)C(O)C2O)C1 (configuration not stated),1%,99% (active),93.1% (active),-1%,100% (active),94.1% (active),-1%,99% (active),94.1% (active),1%,99% (active),90.5% (active),0%,99% (active),93.6% (active),0%,82% (active),-41.4%
FC(F)(F)c1[nH]nc(-c2ccc(Cl)cc2)c1N=NN1CCOCC1,98% (active),96% (active),94.6% (active),99% (active),94% (active),95.8% (active),99% (active),94% (active),95.4% (active),99% (active),98% (active),91.2% (active),99% (active),98% (active),82.5% (active),99% (active),97% (active),93.6% (active)
CC(O[Si](C)(C)C(C)(C)C)C(=O)Sc1ccccn1 (configuration not stated),-1%,66%,95.3% (active),-9%,97% (active),97.2% (active),-6%,54%,95.5% (active),-10%,84% (active),85.9% (active),-6%,99% (active),93.9% (active),-9%,48%,94.7% (active)
O=C(/C=C\c1ccccc1)/C=C/c1ccccc1,4%,39%,40.5%,-2%,8%,12.6%,0%,24%,28.2%,-1%,4%,-14.3%,7%,53%,27.9%,-1%,17%,70.8% (active)
Oc1ccc(Cc2cccc(Br)c2)c(O)c1,-2%,99% (active),99.3% (active),-4%,99% (active),99.3% (active),-2%,99% (active),99.3% (active),-9%,99% (active),99.2% (active),-3%,99% (active),99.4% (active),-3%,99% (active),99.2% (active)
Nc1ccc(S(=O)(=O)C23CC4CC(CC(C4)C2)C3)cc1,-2%,96% (active),97.9% (active),-16%,98% (active),98.8% (active),-3%,98% (active),97.7% (active),1%,93% (active),93.5% (active),64%,98% (active),95.8% (active),13%,98% (active),97.5% (active)
O=C(COc1ccc(Br)cc1Br)N1N=C(c2ccc([N+](=O)[O-])o2)CC1(O)c1ccccc1 (configuration not stated),23%,23%,19.4%,6%,6%,71.2% (active),12%,12%,70.7% (active),0%,0%,76.2% (active),7%,7%,59.6%,22%,22%,58.8%
CCCCCCCCCCCC(=O)OCCCCC,-5%,0%,74.8% (active),-1%,1%,87.3% (active),-3%,3%,65.8%,-1%,-4%,-2.5%,-2%,-4%,80.6% (active),-8%,0%,87.7% (active)
CC(NNC(=S)N1CCCC1)c1ccccn1 (configuration not stated),63%,97% (active),98.8% (active),52%,98% (active),98.7% (active),63%,98% (active),98.9% (active),48%,98% (active),99% (active),53%,98% (active),99.2% (active),60%,98% (active),98.8% (active)
CCCCCCCCCCNCCSSCCNC(C)=O,89% (active),98% (active),99.2% (active),87% (active),99% (active),99.4% (active),97% (active),99% (active),99.3% (active),79% (active),92% (active),98.4% (active),90% (active),98% (active),99.5% (active),90% (active),99% (active),99.3% (active)
C=CCNC(=O)c1ccccc1C(=O)O,2%,28%,63.2%,1%,1%,36.6%,0%,1%,28.2%,2%,18%,23.6%,4%,7%,68.2%,3%,13%,46.7%
Cc1c(N=Nc2ccc(Br)cc2)c(-c2ccccc2)nn1C(N)=S,-2%,93% (active),97.7% (active),1%,97% (active),97.5% (active),7%,97% (active),98% (active),-4%,94% (active),95.4% (active),7%,95% (active),96.5% (active),0%,97% (active),97.7% (active)
CCCCNCCC1(c2ccccc2)C(=O)Oc2ccccc21 (configuration not stated),-5%,14%,63.2%,-4%,18%,57.5%,-5%,35%,59.9%,0%,-17%,46.2%,-5%,-12%,-9.45%,-7%,10%,53%
